In PubChem BioAssay AID1508600 (Functional Genomics Laboratory (NCATS/FGL), 2020):
About 3,700 (7%) of roughly 53,000 sequences were called active. Only a selection was taken, and actives are over-represented in it overall. A number with no mark means an inactive call.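 Rule for the calls: active = gene knockdowns whose robust z-score for IL-1 alpha signal is at least 2 or at most -2, so actives lie on both sides; inactive = the rest.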

Assay: Components of the Cytosolic LPS Sensing Pathway: Gene Identification via Genome-wide siRNA Screen;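 note: robust z of the log signal after scaling to non-targeting control siRNA wells of the plate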
Conditions: RAW264.7 macrophages, IL-1a HTRF, actives lie on both sides, screened at 100 nM (by protocol), cells primed 5 h with Pam3CSK4 first
Outline: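 Knockdown: 100 nM siRNA, 48h, RAW264.7. Stimulation: Pam3CSK4 5 h, then LipidA via TransIT-TKO 24 h. Output: supernatant IL-1a HTRF, negative-control-normalized, log robust z-score; viability by CellTiter-Glo.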

Sequence | z-score
GGAGCUUCUUUUCCCUCUATT against Gcgr | -0.684
GGGCUAUGUUCGAAGUAAATT against Kbtbd3 | -0.848
GGAUAUUAACUAUGGGUUUTT against Tlr2 | 0.605
CCGCUUUUGUCAAGUUUUCTT against Asap1 | 2.65 (active)
GGCGUGAAGAAGUUUGAUGTT against Pklr | -0.431
GGGAGGUUACUAUGGAGACTT against Mia | 1.68
GGAAGUUCCACCAUACCUCTT against Cypt4 | -2.5 (active)
GGAGCACAGGAAAAUAUAUTT against Mdm2 | 0.561
GCAGAUAGCCCACGUCAUUTT against Nfkb2 | 0.881
GCAGGAAUUCUUGAAUUAUTT against Ly75 | 2.66 (active)
CGCGUGAUUGAUGUUUUACTT against Atxn10 | 0.793
GCCCUUUGGAAGAAUACUCTT against Golt1b | -1.12
GGAGUUCACUGUGCUGAUGTT against Ppbp | -0.536
UUGUGAUUCCAAUUUCCCUTT against Olfr1330 | -0.32
GGAAGCAGAAUUGUAAAGATT against Hrk | -1.09
GGAAUGAGUUAGAAUAGCGTT against BC004004 | -0.923
GCUGUGCAAGGUGAGGAAATT against Rps4l | 1.25
GGAUAAAUUUCAAGAUGUGTT against Naip5 | -0.552
GGUGAGCUUGGUUUCUAAATT against Gdf15 | 2.28 (active)
CCCUGUUGAUGAACAAAUCTT against Ddt | -0.262
GGCCAUCGCACUUAAACUUTT against 1700123K08Rik | -0.578
GCAAGUGAGUUAGCAGUCATT against Atp2c1 | -2.23 (active)

Sequence | z-score
GGAUUCUAUGACAAAGACATT against Ddx3x | 1.84
GGCAACAAUGGUUGUCUUGTT against Ctsr | 0.515
GGCGGUCAAGUGAGGUUCUTT against Hhex | 3.62 (active)
CGGACUCACAGAGCUAAGATT against Tnp2 | 1.56
GGAAUGAUGAAGAGUGUCCTT against Btla | -0.0564
GGAAAAAGAGGCCAAAAAGTT against Arid4a | -0.221
GGAAGAGAGAGACAAGGAUTT against Dap | 1.38
CCCUAGACUUGAGAGUUUUTT against Eif2s1 | 1.29
GGAGGUCAGACCAGUUUACTT against Htr3b | 2.15 (active)
GCAGAAGUAUUACUGGAUGTT against Olfr572 | 0.841
GGAAAUGGUAAUUUUCAGUTT against Slc25a36 | -0.242
CGAAGGACCAGGGAAUCUGTT against Tsg-5 | -0.793
GGUUGUGAAACGAUGCCCUTT against Trp63 | -0.512
GCAACACACUGCUUCCUGGTT against Tmem19 | -1.38
GGCUACUGGAGCAAGUUUATT against Apoc3 | 2.48 (active)
GGCUUUACUACUCAACCAUTT against Gjb3 | -0.388
CGAUAUCUUACUUCUUUUGTT against E030011O05Rik | 0.952
GGAGCAUCCCGACUACAAGTT against Sox21 | 3.54 (active)
GGUGGAUACACAGGACAAATT against Invs | 1.58
GCUACUCAUUUAGCAGAGATT against Olfr76 | -0.887
CCCAGGUGAGGAUUGAUAATT against Rit2 | 0.667
CCCUGCUUGAAUCUCUUCGTT against Tyk2 | -0.191

Sequence | z-score
CCACGCUACCUUCAAGAGATT against Clec14a | 0.946
GCUAUGUCAUGGUUGGAACTT against Bag6 | 0.597
GGGCAAACGGAGGAAUGAATT against Slc35g3 | 2.47 (active)
GGAAGUGGAAAAACUGGUGTT against Ddx1 | -1.21
GGAGAUUCAGAAGAUCCUCTT against Isoc2b | 2.49 (active)
CCCAACAAAUACCACUACATT against Usp20 | -1.39
GCCCAUUAAUGCGUAUUUUTT against Mettl2 | 1.22
CCCAUGGGCAGAUGAAAGCTT against Olfr1441 | -0.482
GGAAGAAAGUGAGCCUUGUTT against Senp6 | -2.14 (active)
GGAUGAUCACAAAGGUAUATT against 4632404H12Rik | 0.0665
GUUUGUGCUGUUAGGUUUUTT against Olfr1347 | 2.46 (active)
GGUUUUUCGAGUUUUUUCUTT against Msx1 | 1.06
GCUAUUGUAGUGGUUACUGTT against Vmn2r57 | 2.21 (active)
GGUCUCACUGAAAAUGAAATT against Ces1g | -0.656
CCGAUAAUAUCAAUGGAAATT against Med24 | 0.744
GGAUGACAUUUCAGUGUGGTT against Matn4 | 0.561
CCAAGUGGUACGACCAUGATT against Gcnt3 | 1.3
GGCAUUUGAGUGGACUGUUTT against Hirip3 | 0.421
AACACUGGGUACAUCUACATT against H2-Q7 | 1.75
GGGAAUCAUUAAAUAGGAUTT against Arhgap26 | -0.163
GGAGAUUAUUAACUUCACCTT against Hcn3 | -0.895
GGAUGCUCAUGCUAAGCAGTT against Krt7 | 0.547

Sequence | z-score
GGCUAAGACCAAAACUUUATT against Cyp4f13 | 0.772
GGUGGAGUUAACGAGAAACTT against Ccn1 | 0.69
GAUAAAAUCGGACUGAUAATT against Olfr1079 | 0.837
GGGAAUUUACCAAGUACCCTT against Nedd9 | 1.53
GCCCAUGACCAGUUCAAGUTT against Actn4 | 0.63
GGCAUCACAGAAGGUUUAUTT against Rock2 | 4.17 (active)
CCUGAUCCCAUGUAAAACATT against Sspn | -0.35
GGUUUUAAAGGCCAUAUUGTT against Msmo1 | -1.72
GGCUUUGAGCAUGUUUUCATT against Hspb7 | 7.14 (active)
CCCUUUGUGUGGAUUAUAUTT against Sp9 | 2.91 (active)
GGCUGUCAGUGUUUACAGGTT against Srd5a1 | -0.247
GGGCUAAGGACAGAAUUACTT against Tusc2 | -0.0196
GCCACGAUAAUUCAGGAGUTT against Aurkc | 2.27 (active)
GGCUAAUGCUCCUUCAUGUTT against Myo18a | -0.439
GGCUUCUAUUGCCAUAAUGTT against Olfr380 | 0.568
GGCCAUACGCAAGCUCAAGTT against Rtl5 | -2.96 (active)
GCAGAUCACCUUUUGUUUATT against Gdap2 | 0.767
CGGGUGCUAAAAUGUCUAUTT against Khdrbs2 | 2.81 (active)
GGAUGUAAGGCCUUUUUUATT against Esr2 | 0.676
GCCAAAUGGUGUCAAUAUUTT against Rab33a | 0.277
CCAUUGGAUUGGAACUGGATT against Dhx57 | -0.288
GGUAUGCAUGAACAUAAUGTT against Prl7c1 | 0.788

Sequence | z-score
GCACCUUUGAAUGUGAAGUTT against Ccl2 | -0.408
GGAGAAAAGGAAGUUGAGGTT against Bnip3l | -1.76
GGUGCUGUUGAAUUGUGGGTT against Wdr77 | -0.366
GGAAAAAAUCACAUUGACUTT against H2ac6 | -0.835
GCUACAAGACUUUUACCAGTT against Tnfsf18 | -0.0821
GCCUGACAAUAGUCAUUUCTT against Olfr985 | -2.03 (active)
GGUGAAAAGAUCAGAAUACTT against Fahd1 | -1.03
GGUCUCAAUAAACUUCAGGTT against Mfap4 | 0.926
GGGCAGCUACGUCAUUAAGTT against Prkg2 | -0.442
CGAGAUGUGUGUUAAAGGATT against Utp23 | 0.934
CGUGGUAGUGAAAAUUGAGTT against Xbp1 | 0.282
GCCAACAAAGUGAUCGAAGTT against Fkbp10 | 0.175
GGAAGAAAACACCAUUUUUTT against Irf6 | 3.12 (active)
GGAGACAGAAAGAGAAAAGTT against Pou3f2 | -0.578
GGUAUUUAUGAAGCACACATT against Clcn3 | 0.451
GGUACCACCAUGCUAUGGUTT against Krtap19-9b | 0.646
GGAGAAGACUUGUAACAAATT against Hacd4 | 5.28 (active)
GGCCUAGCAAGGGAUUUUATT against Cep85 | -2.02 (active)
GAUACAGAAUGUCUCAUCCTT against Olfr1128 | 0.307
GGAAGUUUGAGUUUGAGCUTT against Fbxl21 | 1.79
